# PubChem BioAssay (NCATS)
# Records with an inconclusive call do not appear. Where a call stands in place of a potency, no number is given. Calls of active or inactive are those of the source. Unless noted, calls follow the shape of the full dose curve.
# Experiments:
# [1] = qHTS for Inhibitors of the Functional Ribonucleoprotein Complex (vRNP) of Lassa (LASV) Arenavirus: LASV Primary Screen - GLuc reporter signal (AID 1347082; calls by dose curve; tested in HEK293 reporter line; also: nearly all actives have a fitted effect of over 60% in size; also: potency is read from the fitted curve at half-maximal effect)
# [2] = qHTS for Inhibitors of the Functional Ribonucleoprotein Complex (vRNP) of Lassa (LASV) Arenavirus: Viability assay - alamar blue signal for LASV Primary Screen (AID 1347083; calls by dose curve; tested in HEK293 reporter line; also: nearly all actives have a fitted effect of over 80% in size; also: potency is read from the fitted curve at half-maximal effect)
# [3] = qHTS for Inhibitors of the Functional Ribonucleoprotein Complex (vRNP) of Lymphocytic Choriomeningitis Arenaviruses (LCMV): Viability assay - alamar blue signal for LCMV Primary Screen (AID 1347085; calls by dose curve; tested in HEK293 reporter line; also: series mostly up to about 57 µM; nearly all actives have a fitted effect of over 80% in size)
# [4] = target: Nucleoprotein (Lymphocytic choriomeningitis virus (strain Armstrong)) (UniProt P09992); assay: qHTS for Inhibitors of the Functional Ribonucleoprotein Complex (vRNP) of Lymphocytic Choriomeningitis Arenaviruses (LCMV): LCMV Primary Screen - GLuc reporter signal (AID 1347086); also: nearly all actives have a fitted effect of over 70% in size; also: potency is read from the fitted curve at half-maximal effect
# Chain of Nucleoprotein (Lymphocytic choriomeningitis virus (strain Armstrong)) (P09992 whole entry, looked up): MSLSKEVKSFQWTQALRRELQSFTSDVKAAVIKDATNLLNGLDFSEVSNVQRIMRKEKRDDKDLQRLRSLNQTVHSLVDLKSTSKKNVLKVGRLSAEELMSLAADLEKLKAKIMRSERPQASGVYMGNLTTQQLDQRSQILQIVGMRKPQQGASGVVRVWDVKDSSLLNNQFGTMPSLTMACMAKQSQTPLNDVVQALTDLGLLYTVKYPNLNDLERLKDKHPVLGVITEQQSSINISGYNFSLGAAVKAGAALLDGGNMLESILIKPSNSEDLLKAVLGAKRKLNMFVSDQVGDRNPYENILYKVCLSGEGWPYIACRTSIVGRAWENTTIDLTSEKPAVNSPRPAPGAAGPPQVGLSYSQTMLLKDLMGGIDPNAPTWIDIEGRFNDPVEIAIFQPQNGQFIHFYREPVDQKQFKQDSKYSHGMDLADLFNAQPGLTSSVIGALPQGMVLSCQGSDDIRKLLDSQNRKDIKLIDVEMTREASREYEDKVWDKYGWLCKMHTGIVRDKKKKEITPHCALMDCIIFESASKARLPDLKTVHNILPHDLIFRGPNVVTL
SMILES,Potency [1],Potency [2],Potency [3],Potency [4]
CCCCC/C(C=O)=C\c1ccccc1,inactive,inactive,inactive,inactive
CCOC(CN1C(=O)[C@](CC(=O)Nc2ccc(C)cc2)(NC(=O)Nc2ccc(C)cc2)c2ccccc21)OCC,inactive,inactive,inactive,inactive
Cn1cc(-c2ccc3nnc(Sc4ccc5ncccc5c4)n3n2)cn1,inactive,inactive,–,inactive
O=C(Nc1ccccc1-c1cn2c(CN3CCNCC3)csc2n1)c1cnc2ccccc2n1,inactive,inactive,inactive,inactive
COc1ccc(CCN2CCN(CCCc3ccccc3)CC2)cc1OC,inactive,inactive,inactive,inactive
COc1c(Cl)cc2c([nH]c3cnccc32)c1NC(=O)c1cccnc1C,inactive,–,–,inactive
CNC(=O)c1cc(Oc2ccc(NC(=O)Nc3ccc(Cl)c(C(F)(F)F)c3)c(F)c2)ccn1,inactive,–,–,inactive
COC(=O)[C@]12CCC(C)(C)C[C@@H]1[C@@H]1C(=O)C=C3[C@@]4(C)C=C(C#N)C(=O)C(C)(C)[C@@H]4CC[C@@]3(C)[C@]1(C)CC2,4.85 µM (active),3.43 µM (active),–,2.17 µM (active)
Fc1cc(-c2cccc3ncc(-c4cnn(C5CCNCC5)c4)nc23)cc(F)c1CN1CCOCC1,24.3 µM (active),–,–,inactive
Cn1c(=O)c(F)c(Nc2ccc(I)cc2F)c2c(=O)n(C[C@@H](O)CO)cnc21,–,4.85 µM (active),–,–
COCC(=O)NCC=Cc1ccc2ncnc(Nc3ccc(Oc4ccc(C)nc4)c(C)c3)c2c1,43.2 µM (active),–,inactive,–
C=C[C@@H]1CN2CCC1C[C@H]2[C@H](O)c1ccnc2ccccc12 (some centres undefined),inactive,–,inactive,inactive
